A number with no mark means an inactive call. Active and inactive are the calls of the source. No stated cut-off is given here; in the data, active means fold change permeability below about 0.7 or above about 1.3; inactive means in between.
test: modulators of brain endothelial barrier permeability, primary screen, cell-based, FITC-avidin fluorescence, HTS (AID 1963498); details: actives lie on both sides; further: test concentration not given here

| SMILES | fold change permeability |
| --- | --- |
| O=C(Nc1ccncc1)c1cc([N+](=O)[O-])ccc1Cl | 1 |
| O=C1CN2Cc3c(ccc(Cl)c3Cl)N=C2N1 | 1.1 |
| Cc1ccc(S(=O)(=O)Nc2ccccc2N2CCCCC2)s1 | 1 |
| CN1CCN(CCCN2c3ccccc3Sc3ccc(C(F)(F)F)cc32)CC1 | 1.2 |
| NCCCCC(=O)O | 1.1 |
| Fc1cccc(/C=N\N=C/c2cccc(F)c2)c1 | 0.8 |
| C[C@]12CC[C@@H]3c4ccc(O)cc4C[C@@H](CCCCCCCCCS(=O)CCCC(F)(F)C(F)(F)F)[C@H]3[C@@H]1CC[C@@H]2O (some centres undefined) | 1 |
| CC(C)(CO)Cc1cc(C(C)(C)C)c(O)c(C(C)(C)C)c1 | 1.1 |
| NO | 1.1 |
| O=C(O)[C@H]1NCCC[C@H]1C(=O)O | 1 |
| Fc1ccc(CN(C2=NCCN2)c2c(Cl)cccc2Cl)cc1 | 1.1 |
| O=c1[nH]c(=S)[nH]c(-c2ccccc2)c1Cc1c(O)ccc2ccccc12 | 0.8 |
| Brc1c(Br)c(Br)c2[nH]cnc2c1Br | 1.2 |
| O=c1c(O)c(-c2ccc(O)c(O)c2)oc2cc(O)cc(O)c12 | 0.9 |
| C[C@@]12C(=O)OC(=O)[C@]1(C)[C@H]1CC[C@@H]2O1 | 1.1 |
| C=CC(N)CCC(=O)O (centres undefined) | 1.5 (active) |
| N#CC(C#N)=C(N)/C(C#N)=C/c1ccc(O)cc1 | 0.7 (active) |
| CN(C)CCCNC(=O)c1ccc(-c2cc(O)c3ncccc3c2)cc1 | 0.8 |
| O=C1CCCC(=O)C1C(=O)c1ccc(C(F)(F)F)cc1[N+](=O)[O-] | 0.9 |
| CC(N)=O | 0.9 |

| SMILES | fold change permeability |
| --- | --- |
| CN(C(=O)CCCOc1ccc2[nH]c(=O)ccc2c1)C1CCCCC1 | 0.9 |
| Cc1c(C(=O)N2CCOc3ccc(-c4ccc(N)nc4)cc3C2)ccc(S(C)(=O)=O)c1F | 1.2 |
| CCC(=O)OCC(=O)[C@@]1(OC(=O)CC)[C@H](C)C[C@H]2[C@H]3[C@H]([C@@H](O)C[C@@]21C)[C@@]1(C)C=CC(=O)C=C1C[C@H]3Cl | 1.5 (active) |
| Cn1c(=O)c2[nH]c(C3CCCC3)nc2n(C)c1=O | 1.3 (active) |
| CC(C)(CN1C(=O)C(Cl)=C(Cl)C1=O)CN1C(=O)C(Cl)=C(Cl)C1=O | 1.1 |
| O=C(c1cc(O)c(O)c([N+](=O)[O-])c1)c1ccccc1F | 1.7 (active) |
| CCN(CC)CCOC(=O)c1ccc(N)cc1 | 0.8 |
| OCCN1CCN(CCCN2c3ccccc3C=Cc3ccccc32)CC1 | 1.2 |
| OC[C@H]1NC[C@H](O)[C@@H](O)[C@@H]1O | 1.1 |
| COC(=O)C1=C(C)NC(C)=C([N+](=O)[O-])C1c1ccccc1C(F)(F)F (centres undefined) | 1.1 |
| COc1ccc(C2(CNC(=O)c3ccc(NC(=O)c4ccco4)cc3)CCOCC2)cc1 | 0.7 (active) |
| CCCCCCCCCC[Si](C)(C)CCC(=O)NC(Cc1ccc(C)cc1)c1ccccc1 (centres undefined) | 0.8 |
| NC[C@@H]1O[C@H](C23CC4CC(CC(C4)C2)C3)Cc2c1ccc(O)c2O | 1.1 |
| Nc1nc(N)c2nc(-c3ccccc3)c(N)nc2n1 | 1.4 (active) |
| CCN(CC)CCOc1ccc(/C(=C(/Cl)c2ccccc2)c2ccccc2)cc1 | 1.2 |
| C[n+]1cccc(C(N)=O)c1 | 0.9 |
| NC[C@@H]1O[C@H](c2ccccc2)Cc2c1ccc(O)c2O | 1.3 (active) |
| Cc1ccc(C(=O)N(CCCN)C(c2oc3cc(Cl)ccc3c(=O)c2Cc2ccccc2)C(C)C)cc1 (centres undefined) | 1.6 (active) |
| CCC(NC(C)C)C(O)c1ccc(O)c(O)c1 (centres undefined) | 1.9 (active) |

— PubChem BioAssay
